This is part of a sample that, as a whole, favours compounds with a hit. Of some 83,000 tested, about 20% had one in any assay.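 Interpretation: 100, growth as untreated; towards 0, rising growth inhibition; 0, no net growth; 0 to -100, cell death. Compounds scoring below 10 were considered active.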 Values without a mark were called inactive. Active and inactive are the calls of the source.
Test system: SN12C renal
Test: NCI-60 one-dose screen, 48 h (100 = growth as untreated, 0 = no growth, -100 = all killed)
Details: 10 µM unless noted

Row | Compound | growth
1 | O=[N+]([O-])c1ccc(N/N=C/c2c(O)ccc3ccccc23)nc1 | 49.4%
2 | COc1cc(/C=C/c2nnc(-c3cc(-c4ccccc4)n[nH]3)o2)cc(OC)c1OC | 99.5%
3 | COc1cc2c(-c3nc4cc(Cl)c(F)cc4s3)cc(=O)oc2c(C)c1OC | -73.8% (active)
4 | COc1cccc(-c2nnc(N)o2)c1 | 97.2%
5 | CSc1nc2c(c(=O)n1C)C(c1ccccc1)C1=C(N2)/C(=C/c2ccccc2)CCC1 (stereo unspecified) | 55.4%
6 | CCCCCCC/C(=N\N=C(N)N)c1ccc(O)cc1 | 39.6%
7 | CCOC(=O)c1c(NC(=O)C2CCCCC2C(=O)O)sc2c1CCCC2 (stereo unspecified) | 104%
8 | C[N+]1(CCC[N+]2(C)C[C@@H]3[C@H](C2)[C@@H]2C=C[C@H]3C2)CCOCC1 (stereo partly specified) | 101%
9 | O=C(CCc1nnc(SCc2ccccc2)s1)c1nc2ccccc2[nH]1 | 92.7%
10 | c1csc([C@@H]2C[C@@H]3Cc4ccc5ccccc5c4N2O3)c1 | 94.3%
11 | O=C1/C(=C/c2ccc([N+](=O)[O-])s2)Oc2ccc(Br)cc21 | -32.5% (active)
12 | CCCCCCC(C)(O)c1ccccc1 (stereo unspecified) | 96.7%
13 | CCOC(Cc1c(N)[nH]c(=S)[nH]c1=O)OCC | 110%
14 | CCN1C2=C(SC(=S)C1=C1SC(C(=O)OC)=C(C(=O)OC)S1)SC(=Nc1ccc(OC)cc1)C2=O | -11.8% (active)
15 | CCOc1nc(-c2ccccc2)cc2c(O)c(-c3nnco3)[nH]c(=O)c12 | 47.2%
16 | COc1cccc2c1O/C(=C\c1c([N+](=O)[O-])ncn1C)C2=O | 104%
